From PubChem BioAssay
Tgondii IFNg = T. gondii growth inhibition under IFN-gamma; activity change, negative = inhibition, % (no concentration beside the values); 69,000 compounds, 3.8% hits; Toxoplasma gondii growth in IFN-gamma-treated host cells; hits give low values; in the data active = activity change below about -70%, passing the limit was not always enough;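 also: host cells are HeLa cells infected with Toxoplasma gondii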
Starred values were filed as active, the others as inactive; i = inactive; ! = not active in a repeat. Many of the other results were omitted from the sample, so hits are more common in it than they were.

SMILES | Tgondii IFNg
c1ccc(C(c2ccccc2)c2noc(CN3CCCC(c4nc5ccccc5[nH]4)C3)n2)cc1 (stereo not given) | -55
CCCCN(Cc1ccco1)C(=O)C(C)c1ccccc1 (stereo not given) | -29
O=C(NC1CCOC2(CCN(Cc3ccccc3F)CC2)C1)C1CC1 (stereo not given) | 4
CC1=CC(C)C(COC(=O)NC2CCCCC2)(COC(=O)NC2CCCCC2)C(C)C1 (stereo not given) | -101*
Cc1ccc(Cc2c(C)[nH]n(-c3nc4ccccc4[nH]3)c2=O)cc1 | -98*
CCc1ccc(S(=O)(=O)N2CCC3(CC2)c2cccn2-c2ccc(C)cc2N3CC)cc1 | -65
C=C(C)[C@@H]1CC[C@]2(CO)CC[C@]3(C)[C@H](CC[C@@H]4[C@@]5(C)CC[C@H](O)C(C)(C)[C@@H]5CC[C@]43C)[C@@H]12 | 3
CCc1cnc(C)nc1-c1ccc(-c2ccn[nH]2)cc1 | -1
CN1C(=O)CCc2cc(NS(=O)(=O)c3ccc(Cl)c(Cl)c3)ccc21 | -87*
Cc1ccccc1C1CC(=O)c2cnc3[nH]n(-c4ccccc4)c(=O)c3c2C1 (stereo not given) | -91*
Nc1c(-c2nnc(-c3ccccc3)o2)sc2nc(-c3ccccc3)cc(-c3ccccc3)c12 | -87*
COc1ccc2c(c1)NC1(CCN(S(=O)(=O)c3ccc(F)c(F)c3)CC1)c1cccn1-2 | -3
C=CCN1CCC2(CC1)CC(Nc1cc(OC)ncn1)c1ccccc1O2 (stereo not given) | 6
CCOc1ccc2nc(SCC)[nH]c2c1 | 54
C[C@]12CC[C@@H]3c4ccc(OS(=O)(=O)O)cc4CC[C@H]3[C@@H]1CCC2=O | 1
CCCC#Cc1ccc2c(c1)O[C@H](CN(C)Cc1ccccn1)[C@@H](C)CN([C@H](C)CO)S2(=O)=O | -29
Cn1ncc2c(=O)n(CC(=O)N3CCN(c4ccccc4C(F)(F)F)CC3)cnc21 | -10
CCOC(=O)CSC(=O)c1cccnc1Oc1ccccc1 | 17
O=C1N(Cc2ccccc2)C(=O)C2(CCN(Cc3c[nH]c4ccccc34)CC2)N1CCc1ccccc1 | -77*
O=Nc1c(-c2c(O)[nH]c3ccccc23)[nH]c2ccccc12 | -84*
COc1cccc(S(=O)(=O)N2CCn3nnc(COCC4CC4)c3C2)c1 | 8
O=C(O)c1ccc2nc(-c3ccccn3)[nH]c2c1 | 270
O=C1COC2(CCN(C(=O)c3ccc4c(c3)OCO4)CC2)CN1 | 5
Cc1ccc(-c2cn[nH]c2C2CCCN(C(=O)c3c[nH]c(=O)cn3)C2)cc1 (stereo not given) | -20
CCNc1ccnc(-c2cccc3[nH]ccc23)n1 | 36
SMILES | Tgondii IFNg
COc1ccc(C(=O)N2CCN(Cc3cc4n(n3)CCCNC4)CC2)cc1 | 6
O=C(Cn1c(=O)cc(-c2nc(C3CC3)no2)c2ccccc21)NCc1ccccc1F | 68
CCN(C)S(=O)(=O)c1csc(C(=O)Nc2ccc(C)cc2)c1 | -69
COc1ccc(-c2nc3c(s2)CN(C(=O)Nc2ccc(C)cc2Cl)CC3)cc1 | 79
Cc1nc(-n2cnnc2)ccc1-c1cccc(Cl)c1Cl | -84*
Cc1oc(C2CCN(C(=O)c3ccc(F)c(Cl)c3)CC2)nc1C(=O)N1CCCCC1 | 15
CC(C(=O)NC1CCN(Cc2cc(-c3ccccc3F)nn2C)CC1)n1ccnc1 (stereo not given) | 17
Cc1ccc(-c2cc(C(F)(F)F)nn2-c2nc(-c3ccccc3)cs2)cc1 | -42
Cc1ccc(-n2c(SCc3nc(-c4cccc(C)c4)oc3C)nc3c(=O)[nH]cnc32)cc1 | i
COc1ccc(S(=O)(=O)N2CC3(CN(C(=O)CN(C)C)[C@@H](CO)c4c3c3ccc(OC)cc3n4C)C2)cc1 | -28
CCCc1cc(=O)oc2cc(OS(=O)(=O)c3ccc(Cl)cc3)ccc12 | -55
COc1cc(C)ccc1-c1c(-c2ccccc2)ncn1C(C)Cc1cnccn1 (stereo not given) | -4
Cc1ccc(NC(=O)c2c(O)c3ccccc3n(-c3ccccc3)c2=O)cc1Cl | -39
Cc1ccc(Sc2ccc(NC(=O)Nc3ccc(OC(F)(F)F)cc3)cn2)cc1 | -67
O=C(CSc1nc(-c2ccc(Cl)cc2)cs1)N1CCCC1 | 38
Cc1nc(CN2CCOCC23CCN(CC(C)(C)O)CC3)cs1 | 46
Cc1oc(C2CCN(C(=O)Nc3cccc(F)c3C)CC2)nc1C(=O)N1CCCC1 | -81*
CC(=O)Nc1cccc(-c2cc(C(F)(F)F)cc3[nH]cnc23)c1 | -77*
CC(C)(C)C(=O)N1CCN(c2cccc(Cl)c2)CC1 | -44
CCN1C(=O)CCc2cc(NC(=O)c3cccs3)ccc21 | -36
Cc1ccc2[nH]cc(-c3nccs3)c2c1 | 7
COc1ccc(CNC(=O)c2nc(Nc3ccc(C)cc3)c3ccccc3n2)cc1 | -29
CCN1c2cc(C)ccc2-n2cccc2C12CCN(C(=O)Nc1cccc(Cl)c1C)CC2 | -28
O=C(c1cc2cccnc2n(Cc2ccc(Cl)cc2)c1=O)N1CCN(c2ccccc2F)CC1 | -30
C=CCn1c2ccccc2n2c(C(=O)CC)c(-c3ccccc3)nc12 | -98*
SMILES | Tgondii IFNg
Cc1c(C2CCN(CCc3ccccc3)CC2)noc1-c1ccc(Cl)cc1 | -76*!
CCn1c(-c2cc(NC(=O)c3cnccn3)n[nH]2)cc2ccc(OC)cc21 | -103*
CCS(=O)(=O)N1C[C@@H]2OCCN(c3ccc(C)nn3)[C@H]2C1 | -45
COc1ccc(CNc2nc(-c3nnc(-c4cccc(C)c4)o3)nc3ccccc23)cc1 | 109
Fc1ccc(C2Oc3ccc(Cl)cc3C3=C2C(c2ccccc2)n2ncnc2N3)cc1 (stereo not given) | -23
Cc1c(C(=O)NCCCN2CCCCC2)oc2ccc3c(c12)C(O)CC1(CCCCC1)O3 (stereo not given) | -67
CCN(CCN1CCOCC1)Cc1cc2cc(C)ccc2[nH]c1=O | -5
CCc1ccc(NC(=O)N2CCC3(CC2)OC(C(=O)NCC(C)C)Cn2ccnc23)cc1 (stereo not given) | 60
COc1ccc(CNC(=O)Cn2ncc3c(N4CCN(c5ccccc5)CC4)ncnc32)cc1 | -102*
O=C(Oc1ccc(Cl)c2cccnc12)c1cccnc1 | -68
Cc1cccc(NC(=O)N2CCC(c3nc(C(=O)N(C)C)c(C)o3)CC2)c1C | -13
O=C(c1ccc(CO)o1)N1C[C@H]2CC=CC[C@H]2C1 | 2
Cc1sc(C(=O)OCC(=O)c2ccccc2)cc1S(=O)(=O)N1CCOCC1 | 33
COC(=O)CC1(C(=O)OC)Oc2ccc(Cl)cc2C(=O)N1c1ccc(F)cc1F (stereo not given) | -70*
CCc1ccc(-c2nccn2-c2ccc(Oc3nn[nH]n3)cc2)nc1 | 7
OCCC#Cc1ccc(CN2CCN(c3nc4ccccc4o3)CC2)cc1 | -4
COc1ccc(-c2noc(-c3ccc(N(C)C(C)c4ccon4)nc3)n2)cc1 (stereo not given) | -46
CC(C)N1CCC(N2CCN(Cc3cccc(Oc4ccccc4)c3)CC2CCO)CC1 (stereo not given) | -19
CC(C)CN1CC2CN(C(=O)c3cscn3)CC2C1 (stereo not given) | 479
CN(Cc1ccccc1)C(=O)[C@H]1C[C@@H](c2ccco2)NS(=O)(=O)N1C | -36
Cc1ccc(C)c(NC(=O)c2c3c(nc4ccccc24)CCCC3)c1 | -37
